According to PubChem BioAssay AID1508600 (Functional Genomics Laboratory (NCATS/FGL), 2020):
The whole screen tested about 53,000 sequences, of which about 3,700 (7%) were called active. Only a selection was taken, and actives are over-represented in it overall. Values without a mark were called inactive.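 The calls were made as follows: active = gene knockdowns whose robust z-score for IL-1 alpha signal is at least 2 or at most -2, so actives lie on both sides; inactive = the rest.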

assay: Components of the Cytosolic LPS Sensing Pathway: Gene Identification via Genome-wide siRNA Screen; conditions: RAW264.7 macrophages, IL-1a HTRF, actives lie on both sides, screened at 100 nM (by protocol), cells primed 5 h with Pam3CSK4 first;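 also: robust z of the log signal after scaling to non-targeting control siRNA wells of the plate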
Summary of the method: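 Read-out: IL-1a HTRF on supernatant, divided by plate negative-control median ×100, log-transformed and converted to robust z-score. Cells were RAW264.7 given 100 nM siRNA, Pam3CSK4-primed 5 hours, then LipidA-transfected 24 hour.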

| Sequence | z-score |
| --- | --- |
| GCAUACUUAGGAUACACGCTT against A830005F24Rik | -0.647 |
| GGAAAGAGUGUGCAAACUCTT against Ly6d | 0.0731 |
| GCCGCUAUCGUCUUUAUCATT against Ptk7 | 0.00632 |
| GCAGAGUGACUUUGAAGCGTT against Klf10 | 0.844 |
| CCUGCUAAGAGAGUACUAUTT against Pglyrp2 | 1.51 |
| GCAUUUCACCGUCAUGAACTT against Ttll12 | -2.55 (active) |
| GCUCCAUCUACAAACAAUGTT against Gpr37l1 | 1.53 |
| GGAGUUUCCAUCACGAAGATT against Bmp4 | 0.574 |
| GGAAGAACAGGAAGAAGUGTT against Pank1 | 1.02 |
| UGAUAGUCUCCACUAAAUUTT against Gm4884 | -0.265 |
| GGCUUUCAUGUGCCGUUUUTT against Gstm5 | 2.39 (active) |
| CCUUAGCUGUCCUUGUGGUTT against Defb28 | -1.36 |
| GGAAGGACCAAAGCUUUCUTT against Olfr1123 | 0.982 |
| GGUGAAAGGAGUCAGUCUATT against Agtrap | -0.013 |
| GGAACAGCGGCUAACUUAUTT against Asic4 | 1.4 |
| GGUUAUCGCAUUUGGUGGUTT against Olfr1511 | 0.104 |
| GGGAUCUAAAGGCUGAAAATT against Mark4 | -0.291 |
| GGCAAGAUGAAUUAAAAUGTT against Gcfc2 | -0.964 |
| GGAAACCUGUUUGAUUUUGTT against Aasdhppt | 0.798 |
| GGGAAAUUUCUCUACAUCUTT against Npas1 | 2.2 (active) |
| GGCAGAGAUGGUGUUGAUGTT against Col1a2 | -0.342 |
| GGAUUAGAGAAAUAGGGCUTT against Apol10a | -2.09 (active) |
| CCAGACGAGGAGAACAUCATT against Samd4b | -0.111 |
| CCUCGACAUCUAAUGAAGATT against 4933405O20Rik | -1.58 |
| GGUGAUUUAUUCAGUUCAATT against Lmbrd2 | -1.13 |
| GGCUUUUCUGGCUAUCCACTT against Anxa7 | -0.774 |
| CCAUACCAAUGAAUGCCUCTT against Fas | -1.4 |

| Sequence | z-score |
| --- | --- |
| GGCAUUGCUGGACUUUGAATT against Mvp | -1.71 |
| GGUUACCACACUAUGUUACTT against Tbc1d2b | 0.454 |
| GGAGACUAAGGAGGUUUAUTT against Ruvbl1 | 0.494 |
| GCCAAAGUAGCAUUAGUGATT against Dip2b | -1.39 |
| GAUUGUCACCACCUUAAGATT against Chchd5 | -0.964 |
| GCAUCAUGAACUCCUUUGUTT against H2bc1 | -2.43 (active) |
| GGAUACCAAGCAUCGGAAGTT against Tfap2e | -0.0352 |
| GCAUUUCGCCUCUUUCAUATT against Elac1 | -0.405 |
| GGUCUUUUGUAAAAACCCUTT against Sytl2 | 0.099 |
| GCACUCUCUACUCUAUUAATT against Ackr2 | 2.68 (active) |
| GCUCGAGUGUAAGAUCUGUTT against Rnf182 | 0.355 |
| GGACCAAGCUGUUAUUAACTT against Dhodh | 0.46 |
| GGAUGCUCAUGGACCUUUGTT against Olfr1122 | 0.931 |
| GGAGAAGCAAAACUUUUAATT against Snrpa1 | -2.87 (active) |
| GGUAACUUCAUGUGCAGCATT against Ldlrad3 | -1.71 |
| AACCAGUCCUUGAAAAGAGTT against Olfr128 | -1.01 |
| GGUUCAAAUGUUCUCCAUATT against 9530080O11Rik | 2.55 (active) |
| GCCUUAACUAUGUUGUCUATT against Mgst1 | 0.893 |
| GCAAGAGCAUGCUUACGGUTT against Ccl1 | -0.324 |
| GGACUUGGGUUUCAAUUCCTT against Ddx27 | -0.876 |
| CCUCUUUGGGACUAUAGACTT against Olfr1357 | -0.378 |
| GGAGGUUCAACAUGAAAAUTT against Lingo2 | -0.253 |
| GGCCUACGUGCUAAACAUCTT against Atp1b1 | 1.77 |
| GGAGUCCUAAAGAGUUCUATT against Slc11a1 | 0.723 |
| GCUGUGCAGCCACAAGUGATT against Gpr142 | 8.63 (active) |
| GCUUGGCCGUGAUUGUUGCTT against Fndc10 | 2.35 (active) |
| GCUUACCAAAAGGAUAUCCTT against Zfand2b | -1.94 |
